Experimental findings from the supplement of paper PMC9950053 are described below.

Where a name gives a salt, the structure may show the parent alone.

This test concerns Danio rerio larvae (5 dpf). The test is described as follows: startle (activity period 16 minus period 15, 20-s interval sound) minus DMSO control (percentage points); higher = stronger startle response than DMSO larvae. The note with it: 10 µM; exposure time: 3 h pre-incubation + 3 h imaging. How it is done:
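Wild-type 5 dpf zebrafish larvae (n=48 per drug, 96-well plates, 28.5 °C) were exposed to Tocris FDA-approved library compounds at 10 µM (0.1% DMSO) for 3 h before and 3 h during imaging. Images were taken every 6 s during visual and acoustic stimuli, and larvae were tracked with Z-LaP Tracker. Each measure is the treated-group mean minus the DMSO control mean (n=844), in percentage points. This mapping covers compounds with 5-character plate codes.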
With `COc1ccc(C(CN(C)C)C2(O)CCCCC2)cc1` (stereo unspecified) [Venlafaxine hydrochloride], the startle is -6.7.
